Experimental data taken from publication PMC5540273 (PLoS ONE, 2017).

The compounds below were run on T1, DCAMKL2. Settings: concentration: 1 μM, replicates: in singlicate; n = 1.
T1 construct: gene DCLK2
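Also: KINOMEscan kinase panel screen.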

Row | SMILES | %Inh
1 | COc1cc2c(cc1OC[C@@H](O)CO)ncc1c3ccc(C#N)cc3[nH]c21 | 0%
2 | COc1ccc(Nc2ncc(C#N)c(Nc3ccccc3C(N)=O)n2)cc1N1CCN(C)CC1.Cl [GSK1558669] | 100%
3 | Cc1cccc(-c2nc(-c3ccc(S(C)(=O)=O)cc3)sc2-c2ccncc2)c1 | 0%
4 | COc1cc(Nc2nccc(N3CCC(NC(=O)c4cccc(NC(C)=O)c4)C3)n2)cc(OC)c1OC (stereo not shown) [GSK1379754] | 21%
5 | Cc1ccc(NC(=O)c2ccnc(N3CCN(C)CC3)c2)cc1-c1ccc(C(=O)NCC2CC2)cc1 [GW775604] | 15%
6 | CSc1ccc(-c2cc3ncnc(SCC(=O)O)c3s2)cc1 | 15%
7 | c1ccc(-c2cc(-c3c[nH]nc3-c3ccccn3)ccn2)cc1 [GW576604] | 23%
8 | O=C(Nc1n[nH]c2cc(-c3cccc(F)c3)ccc12)C1CC1 [SB-735464] | 0%
9 | Cc1c(Cn2c(C)nn3c(=O)cc(N4CCOC(C)C4)nc23)cccc1C(F)(F)F (stereo not shown) [GSK2344444] | 0%
10 | Cc1nnc(-c2ccc3ncc(-c4ccc(S(C)=O)cc4)n3c2)o1 (stereo not shown) | 0%
11 | CN(C(=O)c1ccc(-c2cc(-c3c[nH]nc3-c3ccccn3)ccn2)cc1)C1CCOCC1 [GW810083] | 0%
12 | Fc1ccc(-c2ncn(CCCN3CCOCC3)c2-c2ccccn2)cc1 [SB-211742] | 0%
13 | COc1cc2c(cc1OCCN1CCN(C)CC1)ncc1c3ccc(C#N)cc3[nH]c21 | 0%
